Screening results from PubChem BioAssay.
Measles CPE: protection of cells from measles virus. Measles virus-infected cells, CPE protection, absorbance. protection (pct of control), % at 4 µM. actives 1.5% (n = 140,000). AID 841; in the data active means protection mostly above about 24%, no sharp cut-off; inactive means mostly below about 26%
PostGolgi yeast: growth inhibition of a yeast mutant, post-Golgi transport screen. post-Golgi transport phenotypic cell assay. inhibition, % at 10 µM. actives 0.9% (n = 98,000). AID 739;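 further: yeast cells grown in 1536-well plates; yeast grown about 18 h at 30C before absorbance read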
MT1-MMP txn act: activates MT1-MMP transcription; HT1080 MT1-MMP promoter luciferase reporter, luminescence, overnight; active compounds read high; activation factor at 10 µM; AID 750; actives 0.16% (n = 86,000);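 active means activation factor of at least 2 for MT1-MMP transcription at 10 µM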
PostGolgi ctrl: growth of the yeast control strain, post-Golgi counter-screen. AID 738. efflux-deficient yeast background strain, growth absorbance A615, 16 h. inhibition, % at 10 µM. actives 5% (n = 98,000)
An asterisk follows results filed as active; · = no result given. Sampled rows, rich in hits. Any-hit rate of the full collection: about 5.3%. Unless noted, no stated cut-off is given here; in the data, active means inhibition above about 30%; inactive means the rest.

SMILES	Measles CPE	PostGolgi yeast	MT1-MMP txn act	PostGolgi ctrl
Cc1cc(OCc2nn[nH]n2)c2c(C)c(Cc3ccccc3)c(=O)oc2c1	23.6	-3.3	1	32.0*
CCCN1CCN(C(=O)c2cccc3c2C(=O)N(CCOC)C3)CC1	44.1*	-1.4	1.1	-9.1
N#CCSc1nnc(COc2ccc3ccccc3c2)o1	46.1*	-10.3	1.3	14.2
N#C/C(=N\Nc1cccc(Cl)c1)C(=O)c1ccccc1	13.0	10.8	·	84.1*
O=C(Nc1cccc(O)c1)c1cc(-c2ccco2)on1	9.7	15.2	·	3.1
N#CCCN1CCN(C(=S)c2ccc(-c3cccc(Cl)c3)o2)CC1	14.7	-4.0	1.5	17.2
c1ccc(-c2cc3n(c2)CCc2ccccc2-3)cc1	1.3	·	2.6*	·
CCC(C)NS(=O)(=O)c1ccc(NC(=O)C(Sc2ccccc2)c2ccccc2)cc1 (centres undefined)	32.1*	·	·	·
Cc1ccc(S(=O)(=O)N2CCN(C(=O)N3CCOCC3)C2C(C)C)cc1 (centres undefined)	32.6	4.3	1.1	35.5*
C=CCc1ccc(OCCCOc2ccc(C)cc2OC)c(OC)c1	0.6	-7.1	1.1	1.2
O=C1NCCCC1C(=O)Nc1ccccc1C(F)(F)F (centres undefined)	9.6	-7.4	1.2	3.1
CCCCCCN(C(=O)CCCCCN1C(=O)NC(c2ccc(C3CCCCC3)cc2)C(C(=O)OCc2ccccc2)=C1C)C(C(=O)NCCCC)c1ccc(OCC(=O)OC)c(C(=O)OC)c1 (centres undefined)	·	·	1	·
CC(C)(C)C(=O)C(CO)(Oc1ccc(Cl)cc1)n1cncn1 (centres undefined)	18.6	99.2*	1.1	95.0*
Cc1ccc2c(c1)c1ncnc(N3CCC4(CC3)OCCO4)c1n2C	3.1	-2.5	1.9	19.0
O=C(NC(=S)Nc1ccc(S(=O)(=O)Nc2nccs2)cc1)c1ccccc1	8.6	·	·	·
O=C(CSc1ccc(Cl)cc1Cl)N1CCC(c2nc3ccccc3s2)CC1	5.6	-0.2	·	37.5*
O=C(Cn1ncc2c3ccccc3n(Cc3ccc(F)cc3)c2c1=O)N1CCN(c2ncccn2)CC1	15.8	13.8	1.2	18.5
O=C1c2ccccc2C(=O)N1CCCCSc1nc2ccccc2o1	3.8	10.6	1.6	30.0*
Cc1c(Cl)c(-c2n[nH]c(=S)n2-c2ccc(F)cc2)nn1C	17.7	-3.5	·	6.0
CC1(C)CC(=O)C(C=NCC2CCN(C(=O)Nc3ccc(Cl)c(Cl)c3)CC2)=C(O)C1	10.5	11.3	1.2	38.0*
Cc1ccc(NCc2nc3ccccc3n2C)cc1	16.4	-0.9	0.8	33.7*
CNc1c([N+](=O)[O-])cnn1-c1ccc(Cl)cc1	5.9	-5.8	·	20.4
CCN(CC)c1ccc(NC(=O)COc2ccc(C#N)cc2)cc1S(=O)(=O)Nc1ccc(OC)cc1	2.5	·	·	·
O=C(Nc1ccc(F)cc1)N1CCN(c2ccc3nnc(-c4ccc(F)cc4)n3n2)CC1	7.1	6.8	·	1.1
Nc1nc(Nc2ccc(Cl)cc2)n[nH]1	38.5*	28.3	·	3.6
SMILES	Measles CPE	PostGolgi yeast	MT1-MMP txn act	PostGolgi ctrl
COc1ccc(S(=O)(=O)N2Cc3ccccc3CC2C(=O)Nc2nccs2)cc1 (centres undefined)	3.3	-4.0	1.6	36.5*
CSCC[C@H](NC(=O)c1ccc(Cl)c(S(=O)(=O)N2CCCC2)c1)c1nc2ccccc2[nH]1	38.4	-3.0	1	-1.3
CS(=O)(=O)N1CCCC(C(=O)NCc2ccccc2Cl)C1 (centres undefined)	42.3*	29.5	1.2	-10.1
CC(=O)NS(=O)(=O)c1ccc(NC(=S)NC(=O)C(C)C)cc1	13.5	-0.1	·	35.9*
CCCCCCCC#Cc1ccccc1/C=N/S(=O)c1ccc(C)cc1 (centres undefined)	4.1	·	·	·
O=c1c2c(-c3ccco3)csc2nc(SCc2cn3cccnc3n2)n1-c1ccccc1	42.9	-5.3	1	35.9*
CCc1nc2oc3ccccc3c(=O)c2c(=O)n1-c1ccccc1	10.9	-5.5	1.7	30.3*
Cc1cc(/C=C(/C#N)c2cccc(Cl)c2)c(C)n1C	3.6	-0.4	·	42.9*
c1ccc(-c2nn3c(C4CCCCC4)nnc3s2)nc1	2.4	19.0	1	-1.7
Cc1nc2ccccc2c(=O)n1NC(=O)Cc1ccc(Br)cc1	5.6	-2.5	1.2	-1.0
CCn1c(SCC(=O)N2CCN(c3ccc(F)cc3)CC2)nc2ccccc2c1=O	11.2	1.9	1.1	37.4*
CCc1ccccc1N(CC(=O)Nc1cccc(N(C)S(C)(=O)=O)c1)S(C)(=O)=O	7.3	0.0	1.1	2.7
O=[N+]([O-])c1cccnc1N1CCC(c2cc(-c3ccc(Cl)cc3)n[nH]2)CC1	6.0	3.1	0.9	68.8*
CCOc1ccc(NC(=O)CSc2nnc(-c3ccccn3)n2C)cc1	54.5*	-2.3	·	1.5
O=C(NCc1ccccc1)C1C2C=CC3(CN(Cc4cccnc4)C(=O)C13)O2 (centres undefined)	3.9	5.9	1.8	4.4
c1cc(CNCCCN2CCOCC2)ccn1	11.2	-4.4	1.1	11.9
O=C(O)c1cc(NCc2ccc3c(c2)OCO3)ccc1N1CCOCC1	39.2	31.9*	1	-1.5
COc1ccc(C)cc1NC(=O)C(NCC1CCCO1)c1ccccc1 (centres undefined)	21.3	·	·	·
CC(C)OC(=O)c1c(N)n(CCCN2CCOCC2)c2nc3ccccc3nc12	7.9	10.6	1.1	0.0
Cc1cc(OCC(F)(F)C(F)(F)C(F)(F)C(F)(F)C(F)(F)C(F)F)nc(N)n1	12.3	37.0*	1.2	2.8
